# Assay results reported in PubChem BioAssay AID504332 (National Center for Advancing Translational Sciences (NCATS), 2011).
# Values joined by “and” are separate entries in the source; they are usually repeats but may differ in a detail not shown here. Equal values may be shown once. In all, about 350,000 compounds went through this assay and about 31,000 (8.9%) were called active. About 15% were inconclusive and are not listed. Calls follow the shape of the dose curve; as a rule, active = well fitted inhibition curve with a large enough effect; inconclusive = small, poorly fitted or top-dose-only effect; inactive = no such curve, though single readings can be large or run the other way. The list comes from a sample in which actives are over-represented; it also holds similar structures and randomly drawn compounds. A call without a number means that no potency is given here. Some structures have more than one record in an assay (separate samples or runs), and their calls can disagree.
# Molecular target: Histone-lysine N-methyltransferase EHMT2 (Homo sapiens) (UniProt Q96KQ7)
# Sequence (Q96KQ7 913-1193 limits assumed): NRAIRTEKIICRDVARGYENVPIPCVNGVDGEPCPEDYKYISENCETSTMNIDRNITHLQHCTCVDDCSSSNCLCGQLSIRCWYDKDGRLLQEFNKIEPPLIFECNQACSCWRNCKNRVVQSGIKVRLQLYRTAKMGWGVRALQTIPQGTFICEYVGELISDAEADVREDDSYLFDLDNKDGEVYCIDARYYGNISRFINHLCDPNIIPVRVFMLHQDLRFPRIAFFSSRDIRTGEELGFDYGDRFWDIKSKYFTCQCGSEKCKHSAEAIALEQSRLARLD
# Assay: qHTS Assay for Inhibitors of Histone Lysine Methyltransferase G9a; also: nearly all actives have a fitted effect of over 75% in size
# Conditions: G9a H3K9 monomethylation, AlphaScreen, 2 h; series mostly up to 59 µM
# Method in brief: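 Using a bead-based AlphaScreen, monomethylated H3K9 product from 2 h room-temperature reactions (G9a 20 nM, peptide 500 nM, SAM 20 uM) was detected with 0.5 ug/mL rabbit anti-H3K9me1 antibody.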
# Potency is read from the fitted curve at half-maximal effect.
SMILES,"activity, negative = inhibition",Potency
Cc1cc(C)c(/C=C2\C(=O)Nc3ccccc32)[nH]1,-50.4% [at 12.7 µM] (inactive),4.47 µM (active) and 16.8 µM (active)
C=CCn1c(SCC(=O)NCC2CCCO2)nc2sc(C)c(C)c2c1=O (stereo unspecified),,inactive
CN(CC(=O)Nc1ccc(Cl)c(C(F)(F)F)c1)C(=O)CCC(=O)c1ccccc1,,inactive
COc1ccc(NC(=O)C2CCN(c3ccc(Sc4ccc(C)cc4)nn3)CC2)c(OC)c1,,inactive
Nc1ncnc2c1c(I)cn2[C@@H]1C[C@H](N)[C@@H](O)[C@H]1O,,6.7 µM (active)
COc1ccc(S(=O)(=O)c2c(Nc3cccc(Cl)c3)sc(C(=O)c3ccccc3)c2N)cc1,,inactive
CCOC(=O)c1[nH]c2ccccc2c1N=C(C)N(CC)CC,,inactive
CN1C(=O)C[C@H](c2ccccc2)C1=O,-19.1% [at 12.7 µM] (inactive),
O=C(c1cccc(Br)c1)N1CCN(Cc2cc(=O)n3nc(-c4ccccc4)sc3n2)CC1,,inactive
CCSc1nsc(NC(=O)Nc2ccccc2OC)n1,,inactive
CCOc1cc(C(=S)N2CCOCC2)ccc1OS(=O)(=O)c1ccc(Br)cc1,,inactive
N#C/C(=C\c1ccc(O)c(O)c1)C(=O)NCc1ccccc1,,5.01 µM (active) and 5.62 µM (active) and 4.74 µM (active)
Cc1cccc(-n2ncc(C(=O)N3CCN(c4ccc(Cl)cc4)CC3)c2C2CCN(C(=O)OC(C)(C)C)CC2)c1,,inactive
O=C(c1cccc(Cl)c1)N1CCN(Cc2ccccc2)CC1,,inactive
Cc1ccccc1-n1c(SCC(=O)NCc2cccs2)nnc1-c1ccncc1,,inactive
CCOc1ccc(C(=O)Nc2cc(Cl)ccc2-n2cncn2)cc1OC,,15.8 µM (active)
Cc1ccc(-c2nc(-c3ccncc3)no2)c(C)c1,,inactive
CC(C)Oc1ccc(S(=O)(=O)N2CCOCC2)cc1NC(=O)C1CSC2(C)CCC(=O)N12 (stereo unspecified),,44.7 µM (active)
COc1ccccc1C1/C(=C(/O)c2ccc(OC(C)C)cc2)C(=O)C(=O)N1c1cc(C)on1 (stereo unspecified),,1.26 µM (active)
CCCn1c(SCC(N)=O)nnc1C(C)C,13.7% [at 102 µM] (inactive),

SMILES,"activity, negative = inhibition",Potency
CCCc1cc(=O)[nH]c2nnc(SCC(=O)Nc3nnc(SCC)s3)n12,,inactive
CCCCn1c(N)c(N(CC)C(=O)/C=C/c2ccco2)c(=O)[nH]c1=O,,inactive
Cn1c(=O)c2c(nc(Oc3ccc(C#N)cc3)n2Cc2ccc(Cl)cc2Cl)n(C)c1=O,,inactive
CC1(C)O[C@@H]2[C@H](O1)[C@@H](COS(=O)(=O)O)O[C@H]2n1cnc2c(=O)[nH]cnc21,9.85% [at 2.33 µM] (inactive),
Clc1ccc(C2=CSC3=Nc4cccc5cccc(c45)N23)cc1,,3.55 µM (active)
Fc1ccc(COc2ccc(-c3nnco3)cc2)cc1,14.6% [at 102 µM] (inactive),
CCCn1c(C)cc(/C=C(\C#N)C(=O)OCC(=O)N(C)c2c(N)n(Cc3ccccc3)c(=O)[nH]c2=O)c1C,,inactive
COc1cc(OC)c2c(c1)OC(=O)CC2c1cc(OC)c(OC)c(OC)c1 (stereo unspecified),,inactive
CCOC(=O)c1c(C)[nH]c(C)c1S(=O)(=O)N1CCCC(C(=O)NCc2ccccc2Cl)C1 (stereo unspecified),,inactive
CN1CCN(CC(=O)Nc2sc3c(c2C#N)CCC(C(C)(C)C)C3)CC1 (stereo unspecified),2.75% [at 12.7 µM] (inactive),
Cc1nc2nc(SCC(=O)c3ccccc3)[nH]c2cc1Br,,inactive
Cc1ccc2nc(COc3ccc(NC(=O)COc4ccccc4F)cc3)cc(=O)n2c1,,inactive
CCCCNC(=O)c1cn(CC)c2cc(N3CCN(C(=O)c4ccco4)CC3)c(F)cc2c1=O,,inactive
COCCNC(=O)C1CCN(S(=O)(=O)c2ccc3c(c2)OCCO3)CC1,2.44% [at 0.501 µM] (inactive),
CCOC(=O)c1ccc(Nc2cc(C)nc3nc(C)nn23)cc1,,79.4 µM (active)
O=S(=O)(NCCc1ccccc1)c1ccccc1,,inactive
O=C(NCC(c1ccco1)N1CCc2ccccc2C1)c1ccccc1Cl (stereo unspecified),,inactive
CCOC(=O)c1sc(NC(=O)CSc2n[nH]c(CC)n2)nc1C,,inactive
CCC(=O)c1ccc(OCC(=O)OCC(=O)N2CCc3ccccc3C2)cc1,-11.3% [at 2.33 µM] (inactive),
O=C(c1cccc(F)c1)N1CCN(c2ccc([N+](=O)[O-])c(N3CCCCC3)c2)CC1,21.2% [at 0.501 µM] (inactive),

SMILES,"activity, negative = inhibition",Potency
CCOc1ccc(C(=O)c2cn(Cc3ccccc3OC)c3ccc(F)cc3c2=O)cc1,,inactive
CN1C(C(=O)NCC2CC2)CC2Cn3c(nc4ccccc43)C21 (stereo unspecified),2.03% [at 2.33 µM] (inactive),
CCOc1ccc(CNC(=O)C2CCCN(S(=O)(=O)N(CC)c3ccc(OCC)cc3)C2)cc1 (stereo unspecified),,inactive
O=C1c2ccccc2C(=O)C1c1ccccc1,,inactive and 35.5 µM (active)
CCOc1ccc(CNCCSc2nnnn2C)cc1,,inactive
COc1ccc(NC(=O)CCCC(=O)c2ccccc2)cc1,,inactive
COc1ccc(/C=C2\SC(=S)N(CCC(=O)Nc3cccc(C(=O)O)c3)C2=O)cc1OC,,inactive
O=C(c1ccc(Cl)c([N+](=O)[O-])c1)N1CCN(c2ccccc2)CC1,,inactive
Cc1ccccc1NC(=O)C(C)OC(=O)CCC(=O)N(CC(C)C)c1c(N)n(CC(C)C)c(=O)[nH]c1=O (stereo unspecified),,inactive
CCOc1ccc2nc(NCCNS(=O)(=O)c3ccccc3)c(C#N)cc2c1,,50.1 µM (active)
CCC(C)n1c(-c2cc(OC)c(OC)c(OC)c2)nc2nc3ccccc3nc21 (stereo unspecified),,inactive
COC(=O)C1=C(C)N=C2SC(C)C(=O)N2C1/C=C/c1ccccc1 (stereo unspecified),-10.8% [at 102 µM] (inactive),
Cc1cc(C(=O)N/N=C/c2ccc(N3CCOCC3)cc2)c(C)o1,,inactive
COc1cc(NC(=O)CSc2nc3nc(C)c(Cc4ccc(C)cc4)c(C)n3n2)cc(OC)c1OC,,inactive
O=C(CSc1nc2[nH]c(=O)[nH]c(=O)c2s1)Nc1cccc(F)c1,24.5% [at 12.7 µM] (inactive),
O=C(N/N=C/c1ccoc1)c1ccc(Cl)cc1Cl,,inactive
CCOC(=O)CSc1nccc(N(C)C)c1C#N,-8.31% [at 102 µM] (inactive),
O=C(c1ccco1)N1CCN(C(=O)c2cc(-c3ccccc3F)no2)CC1,,inactive
COc1cc(-c2cc3n(C)c(C)c(CCC(=O)Nc4ccc(F)cc4)c(=O)n3n2)cc(OC)c1OC,,inactive
Cc1ccc(CN(C)CC(=O)Nc2cccc([N+](=O)[O-])c2)o1,,inactive
